Test results taken from the supplement of paper PMC10338343.
± gives the standard deviation. Over roughly 5,500 sequences, “pre-steady-state target cleavage rate” has its median near 0.1; the highest 2% begin near 0.64. Many of the other results were omitted from the sample, so the highest values are more common in it than they were.

What follows are sequences tested on MIWI (PIWIL1) piRISC loaded with piRNA #2 (30 nt) (assay: pre-steady-state target cleavage rate (min^-1); MIWI and MILI are mouse PIWI proteins and EfPiwi is from a freshwater sponge; tags in brackets are library labels; higher = faster piRNA-guided slicing of the target). Conditions: guide: piRNA #2 5'p-UUAGGUAACCCAGUAGAUCCAGAGGAAUUC; auxiliary factor: 500 nM mouse GTSF1.
Procedure: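 Cleave-'n-Seq: a library of target RNAs (target site embedded in constant flanks, ACAGCATTCCGCGTTAGTGATATCCG... 5' flank; DNA-blocked outside the site) at 0.1 nM was incubated with 1 nM active mouse MILI or MIWI piRISC (synthetic 5'-monophosphorylated piRNA guide) with or without 500 nM mouse GTSF1 at 33 °C for 1 min to 16 h. Uncleaved targets were sequenced and normalised to non-target controls, and the pooled three trials were fitted to a burst-and-steady-state model to give the pre-steady-state cleavage rate (min^-1; k3 is constrained to at most 1e-4). Sequence is the target site only; target names encode pairing extent (gX:gY) and contiguous / 1-mismatch / 2-mismatch / bulge geometry. Fits with R² ≤ 0 are excluded.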

Sequence	pre-steady-state target cleavage rate
CAAUUCCUCUGGUUCUACUGGGUUUCCUAA	0.951 ± 0.36
CUUAUCCUCUGGAUCUUCUGGGAUACCUAA	0.144 ± 0.025
CUUAUCCUCUGGAACUACUGGGUUACCUUA	0.254 ± 0.03
CUUAAGCUCUGGAUCUACUGGGUUACCUAG [g2:g24:cont:t1G]	0.0755 ± 0.013
CUUAAGGAGUGGAUCAACUGGGUUACGUAA	0.053 ± 0.014
CUUAACCUCUCGAUGUACUGGGUUACCUAA	0.421 ± 0.029
CAAUUCCUCUGGAUCUACUGGGUAACCUAA	0.263 ± 0.049
CUUUUCCUCUGGAUCUACUGCCUUACCUAA	0.0739 ± 0.012
CUUAAGCUCCUGGAUCUACUGGGUUACCUAA	0.181 ± 0.021
CUUAUCCACUGCAUCUACUGGGUUACCUAA	0.314 ± 0.018
CUUUUCCUCUGGAUCUACUGGUGUUACCUAA	0.00402 ± 0.0035
CUAUUCCUCUCGAUCUACUGGGUUACCUAA	0.734 ± 0.063
CUAUUCCUCUGGAUCUACUGGGUUACCAUAA	0.553 ± 0.069
CUAUUCCUCUGGAUCUACUGAGUUACCUAA	0.823 ± 0.06
CAAUUCCACUGGAACUACUGGGUUACCUAA	0.408 ± 0.042
CUUAUCCUCUGGAUCUACUGGGAUACCUAA	0.302 ± 0.039
CAUUUCCUCUGGAUCUACUGGGUUACGUAA	0.622 ± 0.062
CAAUUCCUCGGAUCUACUGGGUUACCUAA	0.47 ± 0.087
CAAUUCCUCUGGAUCUACUGGGUUAACUAA	0.386 ± 0.098
CUUAAGGAGUGGAUCUACACCGUUACCUAA	0.0034 ± 0.0022

Sequence	pre-steady-state target cleavage rate
CUAUUCCUCUGGAUCUACUGGGUUAGCCUAA	0.51 ± 0.063
CUUAUCCUCUGGAUCUUCUGGGUUACCUUA	0.289 ± 0.053
CUAUUCCUCAGGAUCUACUGGGUUACGUAA	0.499 ± 0.073
CUUAAGGGCUGGAUCUACUGGGUUACCUAA	0.159 ± 0.037
GAUUUCCUCUCGAUCUACUGGGUUACCUAA	0.66 ± 0.067
CUAUUCCUCUGGAUCUACUGGGUUUCCUAA	0.344 ± 0.053
GAAUUCCUCUGGAUCUACUGGGUGACCUAA	0.244 ± 0.038
CUAUAUCCUCUGGAUCUACUGGGUUACCUAA	0.352 ± 0.071
GAAUUCCUCUGGUUCUACUGGGUUACCUAA	0.678 ± 0.042
GAAUUCCUGUGGAUCUACUGCGUUACCUAA	0.362 ± 0.053
GAAUUCCUCAGGAUCUACUGGGUUACGUAA	0.738 ± 0.062
CUUAAGGACUGGAUCUACAGCGUUACCUAA	0.00714 ± 0.0051
CAAUUCCACUGGAUCUACUGGGUUACGUAA	0.419 ± 0.081
CUAUUCCUCAGGAUCUACUGCGUUACCUAA	0.561 ± 0.069
GAAUUCCUCUCGAUCUACUGGGUUUCCUAA	0.524 ± 0.06
CUAAUCCUCUGGAUCAACUGGGUUACCUAA	0.381 ± 0.043
CUAUUCCUCAGGUUCUACUGGGUUACCUAA	0.584 ± 0.05
CAAUUCCUCUGGAUCUCCUGGGUUACCUAA	0.231 ± 0.051
CUUAUCCUCUGGAUCUACUGAGUUACCUAA	0.779 ± 0.05
